# Measured values as given in PubChem BioAssay (NCATS).
# Records with an inconclusive call do not appear. Values without a mark were called inactive. The source made the active and inactive calls. Unless noted, the call rests on the fitted dose curve; in most records, active means well fitted curve in the direction sought with a large enough effect; inconclusive means small, poorly fitted or top-dose-only effect, or another doubt; inactive means no such curve, though single readings can be large; an effect the other way counts as inactive or inconclusive.
# Tested on: not listed separately
# Assay: Confirmatory qHTS for small molecule stabilizers of the endoplasmic reticulum resident proteome: Secreted ER Calcium Modulated Protein (SERCaMP) assay (AID 1508628); further: nearly all actives have a fitted effect of over 40% in size; further: potency means the concentration at half of the fitted maximal effect; on activity change, negative = decrease: on the % scale 0 is the no-effect control and ±100 the full control effect
# Details: SERCaMP secreted luciferase ER calcium/proteostasis reporter; series mostly up to 76.3 µM; activity change, negative = decrease: at the top concentration
# Procedure, shortened: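 Reporter secretion upon ER calcium depletion (100 nM thapsigargin, 4 h, 37C) is measured as medium luminescence with coelenterazine, after 16 h compound pretreatment of SH-SY5Y-GLuc-SERCaMP cells; primary at three concentrations up to 38.3 uM, follow-up at 11 (up to 76.6 uM).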
Structure (SMILES),"activity change, negative = decrease [%]",Potency
O=c1cc(CO)occ1O,3.4,
CNCCCC1c2ccccc2C=Cc2ccccc21,131,
Cc1c(O)cccc1C(=O)N[C@@H](CSc1ccccc1)[C@H](O)CN1C[C@H]2CCCC[C@H]2C[C@H]1C(=O)NC(C)(C)C,,11.2 µM (active)
CC(=O)c1ccc2c(c1)N(CCCN(C)C)c1ccccc1S2,,25.1 µM (active)
CN1CCN(C2Cc3ccccc3Sc3ccc(Cl)cc32)CC1 (stereo unspecified),,17.8 µM (active)
CN(C)CCC=C1c2ccccc2CCc2ccccc21,-41,
C=CCn1c(=O)n([C@@H]2O[C@H](CO)[C@@H](O)[C@H]2O)c2nc(N)[nH]c(=O)c21,14.1,
CCN(CC)CCOC(=O)C1(C2CCCCC2)CCCCC1,-24.9,
CN1CCCCC1CCN1c2ccccc2Sc2ccc(S(C)=O)cc21 (stereo unspecified),,12.6 µM (active)

# Tested on: not listed separately
# Assay: Cell Viability qHTS for small molecule stabilizers of the endoplasmic reticulum resident proteome (AID 1508629);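 further: human SH-SY5Y neuroblastoma cells carrying the GLuc-SERCaMP reporter; compound exposure about 46 h in total before the viability read; on the % scale 0 is the no-effect control and ±100 the full control effect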
# Details: cell viability counter-screen, 100 nM thapsigargin for final 4 h
row,Structure (SMILES),max response [%]
1,O=c1cc(CO)occ1O,8.05
2,Cc1c(O)cccc1C(=O)N[C@@H](CSc1ccccc1)[C@H](O)CN1C[C@H]2CCCC[C@H]2C[C@H]1C(=O)NC(C)(C)C,7.19
3,CC(=O)c1ccc2c(c1)N(CCCN(C)C)c1ccccc1S2,-6.13
4,CCN(CC)CCOC(=O)C1(C2CCCCC2)CCCCC1,-2.82
5,CN1CCCCC1CCN1c2ccccc2Sc2ccc(S(C)=O)cc21 (stereo unspecified),-1.8
6,COc1cc(C)c(Cc2cnc(N)nc2N)cc1OC,8.8
7,O=C1N=C(O)CN1/N=C/c1ccc(-c2ccc([N+](=O)[O-])cc2)o1,30.6

# Tested on: not listed separately
# Assay: Primary qHTS for small molecule stabilizers of the endoplasmic reticulum resident proteome: Secreted ER Calcium Modulated Protein (SERCaMP) assay (AID 1508630); further: potency means the concentration at half of the fitted maximal effect; on activity change, negative = inhibition: on the % scale 0 is the no-effect control and ±100 the full control effect
# Details: SH-SY5Y GLuc-SERCaMP (Gaussia luciferase released on ER calcium loss) secretion, thapsigargin, luminescence; series mostly up to 38.4 µM; activity change, negative = inhibition: at the top concentration
# Procedure, shortened: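 The SH-SY5Y reporter protocol was run at 3 concentrations up to 38.3 uM (primary) or 11 concentrations (follow-up): 16 h compound, 100 nM thapsigargin for 4 h, then extracellular luciferase luminescence.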
Structure (SMILES),"activity change, negative = inhibition [%]",Potency
COc1ccc2c(c1)C(=O)N(CCc1ccc(S(=O)(=O)NC(=O)NC3CCCCC3)cc1)C(=O)C2(C)C,44.1,
CC(C)C(=O)c1c(C(C)C)nn2ccccc12,,inactive
CN(C)CCN(Cc1ccccc1)c1ccccn1,0.507,
CN(C)CCCN1c2ccccc2Sc2ccc(Cl)cc21,,inactive
CC(=O)NC(Cc1ccccc1)C(=O)O (stereo unspecified),-16,
CC(C(O)c1ccc(O)cc1)N1CCC(Cc2ccccc2)CC1 (stereo unspecified),253,
CC(=O)OCC(=O)[C@@]1(O)CC[C@H]2[C@@H]3CCC4=CC(=O)CC[C@]4(C)[C@H]3C(=O)C[C@@]21C,,inactive
CC1(C)Oc2ccc(C#N)cc2[C@@H](N2CCCC2=O)[C@@H]1O,,inactive
Nc1ccc(S(=O)(=O)Nc2ccccc2)cc1,-15.5,
CCCCCCCCCCCCCCCC(=O)NCCO,,inactive
C=Cc1c(C)c2cc3[nH]c(cc4nc(cc5nc(cc1[nH]2)C(C)=C5CCC(=O)O)C(CCC(=O)O)=C4C)c(C)c3C=C,,inactive
OCc1cc(C(O)CNCCCCCCOCCCCc2ccccc2)ccc1O (stereo unspecified),3.83,
NC1CCN(c2cccc(Cl)n2)CC1,-18.3,
CNC(=O)Oc1ccc2c(c1)[C@]1(C)CCN(C)[C@@H]1N2C,22.2,
CCN(CC)CCOC(=O)C1(C2CCCCC2)CCCCC1,,inactive
NC(=O)NNc1ccccc1,-29.3,
NC(=O)NC(=O)Cc1ccccc1,-10.2,
Cc1cc(N)c2ccccc2[n+]1CCCCCCCCCC[n+]1c(C)cc(N)c2ccccc21,,inactive
C[C@H](NC(CCc1ccccc1)C(=O)O)C(=O)N1CCC[C@H]1C(=O)O (stereo partly specified),28.6,
CN(C)CCOC(C)(c1ccccc1)c1ccccn1 (stereo unspecified),-25.3,
O=C1N=C(O)CN1/N=C/c1ccc(-c2ccc([N+](=O)[O-])cc2)o1,,14.1 µM (active)

# Tested on: not listed separately
# Assay: A High-Content qHTS Against Drug Library for the Identification of Small Molecules that Inhibit DYT1 Early Onset Primary Dystonia-Associated Cell Pathology (AID 1645839; calls by dose curve)
# Details: HEK293 Flp-In EGFP-delE TorsinA, punctate imaging, 48 h; series mostly up to 46.1 µM; % pathology change, negative = correction: at the top concentration
# Procedure, shortened: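 High-content imaging quantified EGFP-TorsinA mislocalization in HEK293-derived cells inducibly expressing DYT1 mutant torsinA, after 48 h exposure to compound given together with tetracycline induction. Cell count served as a toxicity channel alongside %pathology.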
row,Structure (SMILES),"% pathology change, negative = correction [%]"
1,CC(C)C(=O)c1c(C(C)C)nn2ccccc12,2.17
2,CC(C(O)c1ccc(O)cc1)N1CCC(Cc2ccccc2)CC1 (stereo unspecified),15.6
3,CC(=O)OCC(=O)[C@@]1(O)CC[C@H]2[C@@H]3CCC4=CC(=O)CC[C@]4(C)[C@H]3C(=O)C[C@@]21C,23.3
4,O=c1cc(CO)occ1O,6.58
5,CCCCCCCCCCCCCCCC(=O)NCCO,13.8
6,C=Cc1c(C)c2cc3[nH]c(cc4nc(cc5nc(cc1[nH]2)C(C)=C5CCC(=O)O)C(CCC(=O)O)=C4C)c(C)c3C=C,15.7
7,C=CCn1c(=O)n([C@@H]2O[C@H](CO)[C@@H](O)[C@H]2O)c2nc(N)[nH]c(=O)c21,14.7
8,CCN(CC)CCOC(=O)C1(C2CCCCC2)CCCCC1,8.79
9,C[C@H](NC(CCc1ccccc1)C(=O)O)C(=O)N1CCC[C@H]1C(=O)O (stereo partly specified),10
10,COc1cc(C)c(Cc2cnc(N)nc2N)cc1OC,0.854
11,CN(C)CCOC(C)(c1ccccc1)c1ccccn1 (stereo unspecified),9.92

# Target: Cytochrome P450 2D6 (Homo sapiens) (UniProt P10635)
# Sequence (P10635 whole entry, looked up): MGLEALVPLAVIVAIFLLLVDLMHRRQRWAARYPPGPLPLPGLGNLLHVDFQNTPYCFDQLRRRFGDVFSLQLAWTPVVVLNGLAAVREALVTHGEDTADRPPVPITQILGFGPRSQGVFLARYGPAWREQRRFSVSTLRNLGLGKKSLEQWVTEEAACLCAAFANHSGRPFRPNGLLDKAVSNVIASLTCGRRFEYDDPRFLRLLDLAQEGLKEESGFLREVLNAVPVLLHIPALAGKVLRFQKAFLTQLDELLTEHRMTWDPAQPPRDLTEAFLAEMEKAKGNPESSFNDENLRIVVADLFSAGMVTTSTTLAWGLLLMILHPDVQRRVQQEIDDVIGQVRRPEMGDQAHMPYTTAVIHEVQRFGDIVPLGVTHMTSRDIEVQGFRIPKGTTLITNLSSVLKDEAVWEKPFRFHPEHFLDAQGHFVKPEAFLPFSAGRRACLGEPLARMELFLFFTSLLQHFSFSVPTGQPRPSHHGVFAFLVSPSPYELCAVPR
# Assay: Cytochrome P450 family 2 subfamily D member 6 (CYP2D6) small molecule antagonists: luciferase biochemical (cell-free) qHTS assay (AID 1645840; active means well fitted curve in the direction sought with a large enough effect in the repeat runs; an effect the other way counts as inactive or inconclusive; further: nearly all actives have a fitted effect of over 55% in size; further: potency means the concentration at half of the fitted maximal effect; on activity change, negative = inhibition: on the % scale 0 is the no-effect control and ±100 the full control effect)
# Details: P450-Glo CYP2D6 enzyme, luciferin luminescence, 1 h; series mostly up to 57.4 µM; activity change, negative = inhibition: at the top concentration
# Procedure, shortened: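 P450-Glo CYP2D6 system: proluciferin substrate converted by enzyme to luciferin, read by luminescence proportional to activity. Enzyme-substrate mix with compound 10 min at room temperature, then NADPH regeneration 1 h before detection reagent.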
Structure (SMILES),"activity change, negative = inhibition [%]",Potency
CC(C)C(=O)c1c(C(C)C)nn2ccccc12,11.2,
CC(=O)NC(Cc1ccccc1)C(=O)O (stereo unspecified),0.522,
CC(=O)OCC(=O)[C@@]1(O)CC[C@H]2[C@@H]3CCC4=CC(=O)CC[C@]4(C)[C@H]3C(=O)C[C@@]21C,,3.89 µM (active)
CNCCCC1c2ccccc2C=Cc2ccccc21,,3.09 µM (active)
Cc1c(O)cccc1C(=O)N[C@@H](CSc1ccccc1)[C@H](O)CN1C[C@H]2CCCC[C@H]2C[C@H]1C(=O)NC(C)(C)C,,3.47 µM (active)
CC(=O)c1ccc2c(c1)N(CCCN(C)C)c1ccccc1S2,,0.436 µM (active)
CN1CCN(C2Cc3ccccc3Sc3ccc(Cl)cc32)CC1 (stereo unspecified),,0.121 µM (active)
C=Cc1c(C)c2cc3[nH]c(cc4nc(cc5nc(cc1[nH]2)C(C)=C5CCC(=O)O)C(CCC(=O)O)=C4C)c(C)c3C=C,-9.32,
NC1[C@H]2CN(c3nc4c(cc3F)c(=O)c(C(=O)O)cn4-c3ccc(F)cc3F)C[C@@H]12 (stereo partly specified),2.44,
Cc1cc(N)c2ccccc2[n+]1CCCCCCCCCC[n+]1c(C)cc(N)c2ccccc21,,5.35 µM (active)
C[C@H](NC(CCc1ccccc1)C(=O)O)C(=O)N1CCC[C@H]1C(=O)O (stereo partly specified),-2.57,
COc1cc(C)c(Cc2cnc(N)nc2N)cc1OC,15.8,
O=C1N=C(O)CN1/N=C/c1ccc(-c2ccc([N+](=O)[O-])cc2)o1,12.3,
